Where “and” joins values, the source holds several entries; their conditions need not be identical. Equal entries are not always repeated. Results filed as inconclusive are left out. Some compounds were tested as several samples or in several runs, with calls that do not always agree. Calls of active or inactive are those of the source. Calls follow the shape of the dose curve; as a rule, active = well fitted curve in the direction sought with a large enough effect; inconclusive = small, poorly fitted or top-dose-only effect, or another doubt; inactive = no such curve, though single readings can be large; an effect the other way counts as inactive or inconclusive.

Experiment [1] can be described thus: Viability qHTS for spleen associated tyrosine kinase inhibitor (SYKi) drug resistant MV4-11 cells (AID 1963824). Also: nearly all actives have a fitted effect of over 35% in size. In short, it runs like this:
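SYK inhibitor-resistant MV4-11 AML cells, 500 per well, added to predispensed compounds and incubated 72 hr at 37 C, 5% CO2. Viability measured by CellTiter-Glo luminescence after 10 min at room temperature.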

The nature of experiment [2]: Quantitative highthroughput screen to assess conditional lethalithy of NOMO1 cells grown in RPMI1640 with dialyzed fetal bovine serum (RPMI+ds) (AID 1963877). Also: nearly all actives have a fitted effect of over 30% in size. The method in brief:
(§1)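 Each medium arm—HPLM with 10% dialyzed FBS, or RPMI1640 with 5 mM glucose and 10% untreated or dialyzed FBS—was screened against an 11-point, 3-fold compound titration for 48 h at 37 °C, with CellTiter-Glo luminescence as endpoint.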

Experiment [3] in a line: Quantitative highthroughput screen to assess conditional lethalithy of NOMO1 cells grown in Human Plasma-Like Medium with dialyzed fetal bovine serum (HPLM+ds) (AID 1963878). Also: nearly all actives have a fitted effect of over 35% in size. The method in brief: as §1
Experiment [4] is described as follows: Quantitative highthroughput screen to assess conditional lethalithy of SEM cells grown in Human Plasma-Like Medium with dialyzed fetal bovine serum (HPLM+ds) (AID 1963882). Also: nearly all actives have a fitted effect of over 35% in size. As to Viability: series mostly up to about 46 µM. In short, it runs like this:
as §1

The nature of experiment [5]: Quantitative highthroughput screen to assess conditional lethalithy of SEM cells grown in RPMI1640 with unreated serum (RPMI+s) (AID 1963883). Also: nearly all actives have a fitted effect of over 35% in size.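 As to Viability: 100% = DMSO wells and 0% = empty wells without cells.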 The method in brief: as §1
A short description of experiment [6]: Quantitative highthroughput screen to assess conditional lethalithy of SEM cells grown in RPMI1640 with dialyzed fetal bovine serum (RPMI+ds) (AID 1963884). Also: nearly all actives have a fitted effect of over 35% in size.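 As to Viability: series mostly up to about 46 µM; 100% = DMSO control wells and 0% = empty wells without cells.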 The method in brief:
as §1

Experiment [7] is described as follows: Cellular viability qHTS for adrenocortical cancer (ACC) cell line SW-13 (AID 1963989). Also: nearly all actives have a fitted effect of over 65% in size.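 As to activity (max response): cells grown in serum-free medium with ITS supplement; % is scaled to controls: 0 for no effect and ±100 for the full control effect.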 As to conditions: SW-13 ACC cells viability, CellTiter-Glo, 48 h; activity (max response): stronger effect = lower value. The method in brief: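 48 h treatment, SW-13 in ITS/DMEM serum-free; doses up to 46 uM; readout CellTiter-Glo luminescence; curve fit four-parameter logistic.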

Experiment [8] in a line: Cellular viability qHTS for adrenocortical cancer (ACC) cell line NCI-H295R (AID 1963990). Also: nearly all actives have a fitted effect of over 60% in size. The method in brief: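 Compound titrations (up to 46 uM final) are applied to NCI-H295R cultures for 48 h at 37C. Viable cell number is estimated by CellTiter-Glo signal, normalised to DMSO and doxorubicin controls.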
Experiment [9] is described as follows: Quantitative highthroughput screen to assess conditional lethalithy of P12 Ichikawa cells grown in Human Plasma-Like Medium with dialyzed fetal bovine serum (HPLM+ds) (AID 1963879). Also: nearly all actives have a fitted effect of over 35% in size. As to Viability: series mostly up to about 46 µM. As to conditions: Potency: viability. The method in brief: as §1
A short description of experiment [10]: Quantitative highthroughput screen to assess conditional lethalithy of P12 Ichikawa cells grown in RPMI1640 with dialyzed fetal bovine serum (RPMI+ds) (AID 1963880). Also: nearly all actives have a fitted effect of over 35% in size.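 As to Viability: 100% = DMSO wells and 0% = empty wells on each plate.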 As to conditions: Potency: P12-Ichikawa viability. The method in brief:
as §1

A short description of experiment [11]: Quantitative highthroughput screen to assess conditional lethalithy of P12 Ichikawa cells grown in RPMI1640 with untreated serum (RPMI+s) (AID 1963881). Also: nearly all actives have a fitted effect of over 35% in size.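 As to Viability: series mostly up to about 46 µM; 100% = DMSO wells and 0% = empty wells without cells.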 As to conditions: Potency: viability. The method in brief:
as §1
Potency is read from the fitted curve at half-maximal effect.

Regarding `CCS(=O)(=O)Nc1ccc2[nH]c(O)c(C(=Nc3ccc(CN4CCCCC4)cc3)c3ccccc3)c2c1`, the Potency is 0.0332 µM (active) in experiment [1]; 0.833 µM (active) in [2]; 4.69 µM (active) in experiment [3]; 74.3 nM (active) in experiment [4]; 0.0935 µM (active) in experiment [5]; 0.0935 µM (active) in [6]. The Potency in experiment [7] is 3.55 µM (active); in experiment [8], 1.26 µM (active).

Take `CC(C)OC(=O)OCOP(=O)(CO[C@H](C)Cn1cnc2c(N)ncnc21)OCOC(=O)OC(C)C`: the figures for the Potency in experiment [1] and in experiment [2] were 9.44 µM (active) and 23.5 µM (active), respectively. The Potency entry in [9], in [10] and in experiment [8] was “inactive” each time.

`O=c1ncn2nc(Sc3ccc(F)cc3F)ccc2c1-c1c(Cl)cccc1Cl`: the values for the Potency in experiment [1] and in experiment [5] were 8.2 µM (active) and 16.6 µM (active), respectively. In addition, the activity (max response) in experiment [7] was -0.752% (inactive). The Potency entry in experiment [8] was “inactive”.

As for `Cc1cn(-c2cc(NC(=O)c3ccc(C)c(Nc4nccc(-c5cccnc5)n4)c3)cc(C(F)(F)F)c2)cn1`, the Potency result was “inactive and 4.68 µM (active)” in experiment [1]; 935 nM (active) in [9]; 1.32 µM (active) in [11]. For the same compound, in experiment [8], the Potency result was “inactive”.

Consider `CCc1c2c(nc3ccc(O)cc13)-c1cc3c(c(=O)n1C2)COC(=O)[C@]3(O)CC`, for which the Potency was 0.0083 µM (active) in [1]; 5.3 nM (active) in experiment [9]; 0.0042 µM (active) in experiment [10]; 0.0053 µM (active) in experiment [11]; 0.0083 µM (active) in experiment [5]; 0.0105 µM (active) in experiment [6]. In addition, the Potency in experiment [7] is 0.224 µM (active); in [8], 1.26 µM (active).

As to `Cn1cncc1[C@@](N)(c1ccc(Cl)cc1)c1ccc2c(c1)c(-c1cccc(Cl)c1)cc(=O)n2C`, the Potency is 2.35 µM (active) in [1] and 3.72 µM (active) in experiment [6]. In experiment [7], the activity (max response) was -19.2% (inactive). Moreover, the Potency result in experiment [8] was “inactive”.

On to `CO[C@@H]1[C@H](N(C)C(=O)c2ccccc2)C[C@H]2O[C@]1(C)n1c3ccccc3c3c4c(c5c6ccccc6n2c5c31)C(=O)NC4`, for which the Potency in experiment [1] was 51.7 nM (active) and 59 nM (active); in experiment [9], 2640 nM (active); in [4] it was 662 nM (active); in [5] it was 0.743 µM (active); in experiment [6], 0.743 µM (active).

As to `O=C(c1cc(Cc2n[nH]c(=O)c3ccccc23)ccc1F)N1CCN(C(=O)C2CC2)CC1`, the Potency in experiment [1] was 16.6 µM (active); in experiment [10], 20.9 µM (active); in experiment [5], 6.62 µM (active). Besides, the Potency result in experiment [8] was “inactive”.

Regarding `O=C1c2c(O)ccc(O)c2C(=O)c2c(NCCNCCO)ccc(NCCNCCO)c21`, the Potency was 59.6 nM (active) and 20.9 nM (active) in experiment [1]; 296 nM (active) in [9]; 0.332 µM (active) in experiment [10]; 0.264 µM (active) in experiment [11]; 332 nM (active) in [4]; 0.235 µM (active) in experiment [5]. The Potency is 1.16 µM (active) and 2.51 µM (active) in [7]; 4.11 µM (active) and 3.98 µM (active) in experiment [8].

As for `Cc1ccc2nc(NC(=O)CSc3nc4c(c(=O)n3-c3ccccc3)SCC4)sc2c1`, the Potency entry in experiment [1] was “inactive”. Also, the Potency in experiment [5] was 16.6 µM (active); in experiment [6], 20.9 µM (active). Further, the activity (max response) in [7] is -6.8% (inactive).

For the compound `CS(=O)(=O)N(Cc1ccco1)CC(O)Cn1c2ccccc2c2ccccc21` (stereo not given), the Potency in [1] is 16.4 µM (active) and 16.6 µM (active); in experiment [4], 18700 nM (active); in experiment [5], 14.8 µM (active); in [6] it was 5.9 µM (active). Further, the Potency entry in experiment [8] is “inactive”.

In the case of `N=C(N)c1ccc(OCCCCCOc2ccc(C(=N)N)cc2)cc1`, the Potency in experiment [1] was 4.22 µM (active) and 1.66 µM (active); in experiment [7], 16.4 µM (active) and 15.8 µM (active). The Potency result in experiment [9] and in [10] was “inactive” in each case.

As for `Nc1nc2c(c(=O)[nH]1)N(C=O)[C@H](CNc1ccc(C(=O)N[C@@H](CCC(=O)O)C(=O)O)cc1)CN2`, the Potency entry in [1], in [4], in [5], in [6] and in experiment [8] was “inactive” each time. The figures for the Potency in experiment [9], in experiment [10] and in [11] were 2960 nM (active), 3.32 µM (active) and 2.64 µM (active), respectively. Further, the activity (max response) in [7] was 4.65% (inactive).

Turning to `OC[C@H]1OC(O)C[C@@H](O)[C@H]1O` (stereo not given in full), the Potency entry in [1], in experiment [9], in [11], in experiment [4], in [5] and in experiment [6] was “inactive” throughout. In addition, the Potency result in experiment [8] is “inactive”. Also, the activity (max response) in experiment [7] was 7.09% (inactive).

In the case of `O=C(O)c1cn(C2CC2)c2cc(N3CCNCC3)c(F)cc2c1=O`, the Potency result in experiment [1] and in experiment [8] was “inactive” throughout. Besides, the Potency in experiment [4] was 16600 nM (active); in [6], 3.72 µM (active). In addition, the activity (max response) in [7] was -3.87% (inactive) and 6.05% (inactive).

For `NC(=O)c1cc[n+](CC2=C(C(=O)[O-])N3C(=O)[C@@H](NC(=O)Cc4cccs4)[C@H]3SC2)cc1`, the Potency result in experiment [1] is “inactive”. Moreover, the activity (max response) in experiment [7] is 11.8% (inactive).

With `Cn1cnc(-c2cc3nccc(Oc4ccc(NC(=S)NC(=O)Cc5ccccc5)cc4F)c3s2)c1`, the Potency in [1] is 36.6 nM (active) and 166 nM (active); in [9], 23500 nM (active); in experiment [10] it was 18.7 µM (active); in [5] it was 1.18 µM (active); in experiment [6], 0.0662 µM (active); in [7], 22.4 µM (active). The Potency in experiment [8] was 14.1 µM (active).

Consider `NC(=O)[C@H]1CCS[C@@H]2C[C@]3(CCCN3C(=O)Cc3ccc(NC(=O)COc4ccc(Cl)cc4Cl)cc3)C(=O)N12`, for which the Potency in experiment [1] was 2.91 µM (active); in experiment [9] it was 588 nM (active); in experiment [10] it was 1.48 µM (active); in experiment [11] it was 1.17 µM (active); in [6], 1.86 µM (active); in experiment [8], 3.98 µM (active).

The values above are taken from PubChem BioAssay (NCATS).
